Laboratory results as given in PubChem BioAssay (NCATS).
Inconclusive results are not listed. Values without a mark were called inactive. The call rests on the fitted dose curve; in most records, active means well fitted curve in the direction sought with a large enough effect in the signal ratio, with a control signal flat; inconclusive means small, poorly fitted or top-dose-only effect, or a change in a side signal; inactive means no such curve, though single readings can be large or run the other way; the % refers to the signal ratio.

Target: Glucocorticoid receptor (Homo sapiens) (UniProt P04150)
Sequence (P04150 whole entry, looked up): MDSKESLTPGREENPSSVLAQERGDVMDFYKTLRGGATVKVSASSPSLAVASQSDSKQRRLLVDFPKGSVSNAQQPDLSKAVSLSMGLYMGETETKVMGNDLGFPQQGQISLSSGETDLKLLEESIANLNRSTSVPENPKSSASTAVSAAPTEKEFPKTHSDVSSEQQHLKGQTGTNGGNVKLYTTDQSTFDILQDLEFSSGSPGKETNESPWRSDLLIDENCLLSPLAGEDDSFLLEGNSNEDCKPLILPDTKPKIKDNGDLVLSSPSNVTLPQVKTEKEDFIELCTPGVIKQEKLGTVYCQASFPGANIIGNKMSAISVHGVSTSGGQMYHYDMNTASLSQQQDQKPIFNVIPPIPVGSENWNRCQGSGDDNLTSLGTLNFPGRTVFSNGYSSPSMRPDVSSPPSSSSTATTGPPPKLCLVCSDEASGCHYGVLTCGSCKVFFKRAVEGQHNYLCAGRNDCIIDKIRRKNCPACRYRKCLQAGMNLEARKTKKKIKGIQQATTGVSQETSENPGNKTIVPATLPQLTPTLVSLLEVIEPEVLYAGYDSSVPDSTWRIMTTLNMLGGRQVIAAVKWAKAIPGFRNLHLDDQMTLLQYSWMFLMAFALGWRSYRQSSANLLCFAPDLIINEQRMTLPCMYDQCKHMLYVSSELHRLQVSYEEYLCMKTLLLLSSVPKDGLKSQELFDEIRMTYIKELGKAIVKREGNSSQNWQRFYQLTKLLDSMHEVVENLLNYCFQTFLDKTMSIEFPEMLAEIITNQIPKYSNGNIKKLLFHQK
Experiment: qHTS assay for small molecule agonists of glucocorticoid receptor signaling (AID 588532)
Settings: HeLa MMTV-bla, beta-lactamase ratio, agonist, 18 h; hits give high values; percent of dexamethasone control, DMSO zero
Source text: NIH Chemical Genomics Center [NCGC] U.S. Environmental Protection Agency [EPA] National Institutes of Environmental Health Sciences [NIEHS] National Toxicology Program [NTP] NCGC Assay Overview The Glucocorticoid receptor (GR), a nuclear receptor subfamily member and its natural ligands includes […] etc. The GR is a validated drug target for inflammation. GR ligands such as dexamethasone are clinically available as anti-inflammatory drugs. Glucocorticoids implicate role in carbohydrate, protein and lipid metabolisms and programmed cell death. They are also a component of many chemotherapy regimens for the treatment of leukemias, lymphomas, and myelomas because of their role in the induction of apoptosis.
NCGC Assay Protocol Summary Using a beta-lactamase reporter-gene under control of glucocorticoid response element (GRE), a cell-based assay [CellSensor MMTV-bla HeLa cell line assay developed by Invitrogen] was used to measure GR ligands signaling. CellSensor MMTV-bla HeLa cells were used with assay medium containing 1% charcoal/dextran treated FBS, 0.1 mM NEAA, 1 mM sodium pyruvate and 25mM HEPES. The assay was performed in clear bottom black Greiner 1536-well plates. Dexamethasone and Mifepristine were used in the screen as agonist and antagonist positive controls respectively. Library compounds were measured for their ability to stimulate the reporter gene activity. Compounds were screened in a titration series in 1536-well format. The fluorescence intensity (405 nm excitation, 460/530 nm emission) was measured using an EnVision plate reader. Data was normalized relative to Dexamethasone control (0.1 uM, 100%), and DMSO only wells (basal, 0%). Concentration-response titration points for each compound were fitted to the Hill equation yielding concentrations of half-maximal stimulation (EC50) and maximal response (efficacy) values. qHTS protocol for GR beta-lactamase assay in agonist mode [Step] [Parameter] [Value] [Description] 1. Reagent; 6 uL; 1500 cells/well 2. Incubation; 37 C for 3-5 hrs 3. Compounds; 23 nL; 0.59 nM to 92 uM 4. Controls (Dexamethasone); 23 nL, - One column with dose response, start 4.6uM, 1:3 dilutions in duplicates - Final concentrations of 0.1 uM and 2 nM in two columns 5. Incubation; 37 C for 18 hrs 6. Detection reagent; 1 uL of CCF4-dye 7. Incubation; RT for 2 hrs 8. Detection; Fluorescence; Envision plate reader

Row | Structure (SMILES) | activation [%]
1 | CNC(=O)c1ccccc1 | -1.59
2 | O=C(O)c1cccc(Cl)c1Cl | 6.71
3 | N#CC1(O)CCCCC1 | 0.0169
4 | CC1=C(/C=C/C(C)=C/C=C/C(C)=C\C=O)C(C)(C)CCC1 | 1.42
5 | O=[N+]([O-])c1ccc(CCO)cc1 | -5.66
6 | CC#N | -2.4
7 | CCC1CO1 (stereo not given) | -3
8 | Cc1ccc(N(C)C)cc1 | -4.85
9 | Nc1ccc([N+](=O)[O-])c(N)c1 | -8.8
10 | CCCC(C)CO (stereo not given) | 0.0234
11 | Nc1cccc(O)c1 | -1.32
12 | C=C(C)OC(C)=O | -3.17
13 | Cc1ccc([N+](=O)[O-])c(N)c1 | -0.729
14 | Cc1ccc(Cl)cc1 | -1.4
15 | CC(=O)c1nccs1 | -5.55
16 | CCNS(=O)(=O)c1ccc(C)cc1 | -0.758
17 | O=C(O)c1ccccc1C(=O)O | -4.91
18 | CCc1ccccc1O | 4.35
19 | ClCCl | -3.26
20 | COc1ccc(N)c(OC)c1 | 4.84

Row | Structure (SMILES) | activation [%]
21 | Nc1ccc(Cl)cc1[N+](=O)[O-] | -4.92
22 | C=CCn1c(=O)n(CC=C)c(=O)n(CC=C)c1=O | -0.0268
23 | CCOC(=O)OCC | -5.65
24 | CC1CCC2CC1C2(C)C (stereo not given) | -2.14
25 | CC(N)CN (stereo not given) | -2.03
26 | O=[N+]([O-])c1ccccc1CCO | 3.95
27 | Cc1ccc(C)o1 | -6.27
28 | Nc1cc(S(=O)(=O)O)ccc1O | -0.152
29 | C=CC(=O)NC(C)C | 2.34
30 | Cc1cc(C2(c3cc(C)c(O)cc3C)OS(=O)(=O)c3ccccc32)c(C)cc1O | 3.46
31 | NC(N)=S | 1.8
32 | Cc1cc(C)cc(N)c1 | -0.353
33 | FC(F)(F)c1cccc(Cl)c1 | -8.16
34 | C1CCOC1 | 0.528
35 | Cc1cccc2sc(N)nc12 | -9.53
36 | CC(C)(O)CCC(C)(C)O | -3.83
37 | CC(C)C(C)C | -6.49
38 | CSCCC=O | -3.21
39 | O=C(Cl)c1c(Cl)cccc1Cl | -4.67
40 | Cc1ccc(C#N)cc1 | -8.98
